# Measured values taken from PubChem BioAssay (NCI).
# About 83,000 compounds went through this panel and 20% of them were active in at least one assay; those are over-represented in the sample as a whole.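 Cell lines were cultured in 96-well plates, exposed to a single compound concentration, and assessed for percent growth 48 hours later.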 Active and inactive are the calls of the source. How the source made its calls: active means growth percent below 10; inactive means the rest.
# System: SR leukemia
# Assay: NCI-60 one-dose screen, 48 h (100 = growth as untreated, 0 = no growth, -100 = all killed)
# Conditions: 10 µM unless noted
row,Compound,growth
1,C=CN(C(=O)N1CCN(c2cc3c(cc2F)c(=O)c(C(=O)O)cn3C2CC2)CC1)c1nc(-c2ccccc2)cs1,86.2% (inactive)
2,CNCCCNc1nc2ccccc2c2c(=O)c3cc(Cl)ccc3sc12,-39.9% (active)
3,CCOC(=O)C1=C(CCl)N(C)C(=O)NC1c1ccc2c(c1)OCO2 (stereo not given),19.8% (inactive)
4,COc1ccc(C2[C@@H](Cl)C(=O)N2c2cc(OC)c(OC)c(OC)c2)cc1Cl (stereo not given in full),5.49% (active)
5,Cn1cc(-c2nonc2-c2c[nH]c3ccccc23)c2cc(Br)ccc21,15.3% (inactive)
6,COc1cc2c3c(c4c5ccccc5[nH]c4c2c(OC)c1OC)C(=O)N(CCN1CCCCC1)C3=O,21.6% (inactive)
7,COC(=O)/C(CCC=C(C)C)=C1\[C@@H](OC(C)=O)C[C@@]2(C)[C@H]1C/C(=N/O)[C@H]1[C@@]3(C)CC/C(=N\O)[C@@H](C)[C@@H]3CC[C@@]12C,66.2% (inactive)
8,Cc1[nH]n(-c2cccc(Cl)c2)c(=O)c1/C=C1\C=c2ccccc2=CC1=O,29.7% (inactive)
9,CCN(CC)CCn1c2ccc(OC)cc2c2sc3cc(O)ccc3c(=O)c21,2.99% (active)
10,C=C1C(=O)O[C@H]2[C@H]1CC/C(COC(=O)NCc1ccc(Cn3c(=O)sn(-c4ccc(I)cc4)c3=O)cc1)=C\CC[C@@]1(C)O[C@@H]21,63% (inactive)
11,CS(=O)(=O)Nc1cc(-c2ccc3ncnc(Nc4ccc5c(cnn5Cc5ccncc5)c4)c3c2)cnc1Cl,44.6% (inactive)
12,COc1ccc2cc(C(=O)N3CCC([C@@H](C)C(=O)NCc4ccc5c(c4)OCO5)CC3)[nH]c2c1,62.6% [50 µM] (inactive)
13,Nc1ncccc1O,65.5% (inactive)
14,CC1(C)CC[C@]2(CO)CC[C@]3(C)[C@](O)([C@H](O)C[C@@H]4[C@@]5(C)CCCNC(C)(C)[C@@H]5CC[C@]43C)[C@@H]2C1,3.98% (active)
15,CN(C)CCC(=O)C1CC1,97.3% (inactive)
16,CCCc1cc(=O)oc2c(C(=O)CC(C)C)c(O)c(CC=C(C)C)c(O)c12,14.3% (inactive)
17,CSc1ccc2c3c(n(CCCn4ccnc4)c(=O)c2c1)-c1ccccc1C3=O,3.2% (active)
18,O=c1oc2ccccc2cc1-c1nn(-c2ccccc2)cc1-c1nn[nH]n1,92.4% (inactive)
19,COc1ccc(-c2cc(C(=O)N3N=C(c4ccc(N)cc4)CC3c3ccc(Cl)cc3)c3ccccc3n2)cc1 (stereo not given),14.5% (inactive)
20,COc1cc(/C=C/c2cn[nH]c2-c2ccc(C)cc2)cc(OC)c1OC,12.3% (inactive)

row,Compound,growth
1,COc1ccc(Nc2ncc(I)c(NCCCNC(=O)C3CCC3)n2)cc1,0.641% (active)
2,CN1CCOCCN(C)Cc2ccc3ccc(cc3c2)CN(C)CCOCCN(C)Cc2ccc3ccc(cc3c2)C1,9.14% (active)
3,S=c1ccnc[nH]1,131% (inactive)
4,c1ccc2cc(Cn3cc(CSc4nc5ccccc5s4)nn3)ccc2c1,103% (inactive)
5,O=C(O)c1cn(C2CC2)c2cc(N3CCN(C(=O)N4CCOCC4)CC3)c(F)cc2c1=O,116% (inactive)
6,O=C(NCCN1CCOCC1)OCc1ccc2c(Cl)cc(Cl)c(O)c2n1,68.4% (inactive)
7,O=C(/C=C/c1ccccc1)c1ccc(-n2cc(CN3CCN(c4cc5c(cc4F)c(=O)c(C(=O)O)cn5C4CC4)CC3)nn2)cc1,24.1% (inactive)
8,Cc1cc(NCCCNc2ccnc3cc(Cl)ccc23)nc(Nc2ccc(C(=O)N3CCCCC3)cc2)n1,-31.8% (active)
9,CC/C(=C(/c1ccc(O)cc1)c1ccc(OCCN2CCCCC2)cc1)c1ccc(OC)cc1,-23.3% (active)
10,O=C(Nc1cccnc1Nc1ccccc1)c1cn(Cc2cccc(Oc3ccccc3)c2)nn1,26.6% (inactive)
11,Clc1cccc(C2Cc3cnccc3-c3[nH]c4ccncc4c32)c1 (stereo not given),36.5% (inactive)
12,C=C1C(=O)O[C@H]2[C@H]1CC/C(COC(=O)NCc1ccc(Cn3c(=O)sn(-c4ccccc4)c3=O)cc1)=C\CC[C@@]1(C)O[C@@H]21,-4.67% (active)
13,O=C(NCCCCCCNC(=O)OCc1ccc2c(Cl)cc(Cl)c(O)c2n1)OCc1ccc2c(Cl)cc(Cl)c(O)c2n1,4.84% (active)
14,C/C(Cc1ccc(Cl)cc1)=C(\c1ccc(OCCN2CCCCCC2)cc1)c1ccc(OC(=O)c2ccccc2)cc1,-14.3% (active)
15,CC(O)CNC(Cc1ccccc1)c1ccc2c(c1)OCO2 (stereo not given),101% (inactive)
16,OC1(c2ccccc2)c2ccccc2N(c2ccccc2)c2ccc(Cl)cc21 (stereo not given),-28.7% (active)
17,O=C(Cc1ccc(/C=C/C(=O)c2ncc[nH]2)cc1)Nc1cc(F)c(F)c(F)c1,14.9% (inactive)
18,C/C(=N\Nc1ccccc1)c1ccc(NC2=CC(=O)c3ccccc3C2=O)cc1,59.2% (inactive)
19,O=S(=O)(Nc1ccc2ccccc2c1)c1ccc(-c2cnc(C3CC3)o2)cc1,16.5% (inactive)
20,O=c1c2ccccc2n(C[C@H]2CO2)c2ccccc12,8.95% (active)
